Source: PubChem BioAssay AID2320 (National Center for Advancing Translational Sciences (NCATS), 2010)
Records with an inconclusive call do not appear. Where a call stands in place of a potency, no number is given. Activity calls are given as the source filed them. Calls follow the shape of the full dose curve.

Assay: A qHTS for Small Molecule Inhibitors of Shiga Toxin (Confirmatory); also: nearly all actives have a fitted effect of over 75% in size
Conditions: Cell-based Shiga toxin protection reporter assay; series mostly up to 38.3 µM
Potency is read from the fitted curve at half-maximal effect.

Structure (SMILES) | Potency
CSc1nc(SCCO)c2sc3nc(-c4ccco4)c4c(c3c2n1)CC(C)(C)OC4 | inactive
COc1ccc(/C=C/c2nnc(NC(=O)CSc3ccc(Cl)cc3)s2)cc1 | 11.3 µM (active)
Cc1sc(NC(=O)CCCC(=O)O)c(C(N)=O)c1-c1ccccc1 | 11.3 µM (active)
CC(=O)c1ccc(-c2cccc([C@H]3[C@@H]4C=CC[C@@H](C)[C@@H]4C(=O)N3Cc3ccccc3)c2)cc1 | inactive
O=C(CN1CCN(c2ncc(C(F)(F)F)cc2Cl)CC1)NC(=O)NCc1ccccc1 | inactive
COc1ccc(CNCC(=O)Nc2sccc2C#N)cc1 | 20 µM (active)
CCN(C1CCCCC1)S(=O)(=O)c1ccc(S(=O)(=O)NCc2ccncc2)cc1 | inactive
O=C(CSc1nnc(-c2ccccn2)o1)Nc1ccccc1C(F)(F)F | 8.95 µM (active)
Cc1cc(C(=O)COC(=O)C2CC2)c(C)n1-c1ccc(F)cc1 | 4 µM (active)
N=c1c(S(=O)(=O)c2ccc(Cl)cc2)cc2c(=O)n3ccccc3nc2n1C1CCCCC1 | inactive
CCN(CCn1cccn1)Cc1nc(-c2ccccc2)no1 | inactive
CC(=O)N[C@@H](Cc1c[nH]c2ccccc12)C(=O)OCC(=O)Nc1ccc(Cl)c(S(=O)(=O)N(C)C)c1 | inactive
CCc1ccccc1NC(=O)Cn1nnc(-c2cccs2)n1 | inactive
O=C(Nc1ccc(/C=C/c2nc3ccccc3o2)cc1)c1ccc(F)cc1 | 3.18 µM (active)
Cc1cc(NC(=O)CSc2nc3ccsc3c(=O)n2Cc2ccccn2)n[nH]1 | 25.2 µM (active)
N#Cc1cc2c(nc1SCC(=O)Nc1cc(Cl)ccc1Cl)C1CCN2CC1 | 12.6 µM (active)
COc1ccccc1CNC(=O)Cn1cc([N+](=O)[O-])ccc1=O | inactive
CC(=O)c1cccc(NC(=O)c2ccc(NC(=O)CCS(=O)(=O)c3cccs3)cc2)c1 | inactive
Cc1ccc2c(N)[nH]nc2n1 | inactive

Structure (SMILES) | Potency
Cc1cc(C)n(-c2nc3c(c(=O)[nH]c(=O)n3C)n2Cc2cccc(Br)c2)n1 | inactive
CCn1c(SCC(=O)NCc2ccco2)nc2c1c(=O)n(C)c(=O)n2C | inactive
CC(=O)c1cccc(N2C(=O)C3C4CCC(C4=C(C)C)C3C2=O)c1 (stereo not drawn) | inactive
CCOc1ccc2nc(SCC(=O)NC3CCCCC3)[nH]c2c1 | inactive
Cc1nn(C2CCCCC2)c(N)c1-c1ccccc1 | inactive
Cc1ccc(CSc2nnc(CCCCCNC(=O)OC(C)(C)C)o2)cc1 | inactive
C=CCn1c(=S)[nH]c2cc(-c3ccccc3)sc2c1=O | 0.0113 µM (active)
Cc1sc(NC(=O)COc2cccc(-n3cnnn3)c2)c(C#N)c1C | inactive
CN(C)C(CNC(=O)CCC(=O)c1ccc(Br)cc1)c1ccccc1 (stereo not drawn) | inactive
Cc1cc(C(=O)COC(=O)c2cccn2C)c(C)n1Cc1ccco1 | 0.252 µM (active)
Cc1ccc(C)n1-c1ccc(NC(=O)c2ccccc2)cc1 | 15.9 µM (active)
CSCc1cc(N2CCOCC2)nc(SCc2ccc(Cl)cc2Cl)n1 | inactive
Cc1cccc(C(=O)Nc2nnc(SCC(=O)NC3CC3)s2)c1 | 4.49 µM (active)
COc1ccccc1C(=O)NNC(=O)c1ccc2ccccc2c1 | 0.0006 µM (active)
CCCc1cc(=O)oc2cc(C)cc(OCC(=O)NCc3ccccn3)c12 | inactive
O=C(/C=C/c1cn(CC(O)CN2CCCCC2)c2ccccc12)c1cccs1 (stereo not drawn) | inactive
CCCn1nnc(NC(=O)COc2ccc(C3CCCCC3)cc2)n1 | 0.0252 µM (active)
O=C(Nc1cccc(-c2csc(Nc3ccc(Cl)cc3)n2)c1)c1ccccc1 | 6.34 µM (active)
Cc1cccc(C(=O)Nc2scc(CC(C)C)c2C(=O)O)c1 | inactive
